Measured values taken from the supplement of paper PMC6555819.

Test system: PXR homodimer (NR concentration 270 nM)
Assay: PBM binding z-score (relative to random genomic background probes); higher = stronger binding; sequences stand for … in GC…GCGATTGACAGCGTAGAATGAAGG
Method in brief: (§1)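 Scanned fluorescence from custom Agilent 4×180K protein-binding microarrays was regression-normalized. Binding z-scores use random background probes as reference. Ligand-free nuclear receptor dimers were incubated on the arrays for 1 h and detected with antibodies against each partner (one per run).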

Q: How did the PBM binding z-score turn out when TGTCAAAGTTCAAAGGTAATGTAAGTATCCACAC was run?
A: Its PBM binding z-score is 3.61.

Q: For GCTTGTAGATCTAGGTTAAGAAAGACTAAGCTAA, which PBM binding z-score is on record?
A: The PBM binding z-score was -0.246.

Q: For TCTAGTTGGTCACGGAGGTCACATACGACGGGTA, which PBM binding z-score is on record?
A: The PBM binding z-score was 1.7.

Q: TGAATGAGGTTAAAGATCAGCGAACGTGGCGTCG was tested. Which PBM binding z-score did it give?
A: The PBM binding z-score was -0.0611.

Q: TCTTGTACATCAATAGAGGTTAAGAAAGTGCGCT was tested. Which PBM binding z-score did it give?
A: The PBM binding z-score was 0.485.

Q: With GGAACGCGGGCAAGTTGATAGCAGAGTTTGATGG as the sequence, how does the PBM binding z-score read?
A: The PBM binding z-score was -0.209.

Q: AGTCAAAGTTCAGGACGAGGTAACGGAAAGCACG was tested. Which PBM binding z-score did it give?
A: The PBM binding z-score was 1.31.

Q: With ACAGACAGGTGAGAGAAGGTAACTCAGCTGGACG as the sequence, how does the PBM binding z-score read?
A: The PBM binding z-score was -0.505.

Q: For TCATATAGGTAAATGCTAGGGGAAAGTCCGATCT, which PBM binding z-score is on record?
A: The PBM binding z-score was 0.33.

Q: With CCTTACGGGTCACTCCAGGTTATTGCATCGGAGT as the sequence, how does the PBM binding z-score read?
A: The PBM binding z-score was 0.3.

Q: Which PBM binding z-score does the source give for GCAGACAGGAGAAACGCAGGTAACTCAGGGTGGC here?
A: The PBM binding z-score was -0.412.

Q: For CCGAGTACGTTATGGGGCATTCAGGCAACGGTGA, which PBM binding z-score is on record?
A: The PBM binding z-score was -0.398.

Q: TCGAGTAGGCTAGTCGGGGCATTCAGCCAACATA was tested. Which PBM binding z-score did it give?
A: The PBM binding z-score was -0.889.

Q: Which PBM binding z-score does the source give for CCAGACAGGTGAAAGGTAACTCAGTCTGGTACGC here?
A: Its PBM binding z-score is 0.027.

Q: With CTCGAAAGGTCGGTTGAGGTGAGGATACGGATAA as the sequence, how does the PBM binding z-score read?
A: The PBM binding z-score was 0.154.

Q: Which PBM binding z-score does the source give for TTACCAAGGTGAAGGTAGTTGATCCCTCTGTAGA here?
A: The PBM binding z-score was -0.74.

Q: CCGACCGGGGCATAAGGTTACCATAAGCCAGCCC was tested. Which PBM binding z-score did it give?
A: The PBM binding z-score was -0.0926.

Q: For CATACAGGGTCAGCTCGGCCAGAGTAGGGACGGC, which PBM binding z-score is on record?
A: The PBM binding z-score was 0.0599.

Q: With ACTTGTTGGTCAGCTGAGGTCACACACAATTCGG as the sequence, how does the PBM binding z-score read?
A: The PBM binding z-score was 1.27.

Q: Which PBM binding z-score does the source give for CCTGCTAGGTAATGGTCAGCTAATCTACAGTATG here?
A: Its PBM binding z-score is -0.524.

Q: For CGTCCAGGGTCATAGGAGGTCAGTGAAGACAGAT, which PBM binding z-score is on record?
A: Its PBM binding z-score is 2.73.

Q: CCTTACGGTTCACTCCAGGTTATAGCATCGGAGT was tested. Which PBM binding z-score did it give?
A: Its PBM binding z-score is 1.46.

Q: With AGTCAGAGTTCAGGACGAGGTAACGTAAAGCACG as the sequence, how does the PBM binding z-score read?
A: The PBM binding z-score was 1.88.

Q: Which PBM binding z-score does the source give for TCAGACAGGCGAAGGTAACTCAGGTACGCAGTCG here?
A: Its PBM binding z-score is -0.281.

Q: For CGCCCAAGGTCAGAGAGGTCAGTGAATGCCGAGT, which PBM binding z-score is on record?
A: Its PBM binding z-score is 11.8.

Q: Which PBM binding z-score does the source give for GCATATAGGTAATACAAAGTGAAAGTCCGATTGT here?
A: Its PBM binding z-score is -0.0675.

Q: How did the PBM binding z-score turn out when CGAACTAGATCATCCAGGACAGTGAATACATTGA was run?
A: The PBM binding z-score was 0.306.

Q: For CTACCAAGGTGAACAAGGTGGTTGATTACTATTC, which PBM binding z-score is on record?
A: The PBM binding z-score was 0.0854.

Q: With ACATACGGGTCAACGAGGTTATAGCACGCGTATA as the sequence, how does the PBM binding z-score read?
A: The PBM binding z-score was 2.89.

Q: With CGTCCAAGGTCAAGGTCAGTAAAAGAGACTCGAA as the sequence, how does the PBM binding z-score read?
A: Its PBM binding z-score is 1.84.

Q: How did the PBM binding z-score turn out when GCGACTGGGGCATCAGCAGGTAACCATAACTTAA was run?
A: The PBM binding z-score was -0.176.

Q: How did the PBM binding z-score turn out when ATATGTAGATTAGCTGGGGTCATTCAGACTAGGC was run?
A: Its PBM binding z-score is 2.56.

Q: ACTAGTTGGTCAGCTGAGGTCCCACACAATTCGG was tested. Which PBM binding z-score did it give?
A: Its PBM binding z-score is -0.424.

Q: AGAGTGAGGTTATACGTAGATCAGGGAAGAAAGT was tested. Which PBM binding z-score did it give?
A: Its PBM binding z-score is 1.28.

Q: For GCTAGCAGGCCATTTGGGGCACTCAATGACGGGC, which PBM binding z-score is on record?
A: Its PBM binding z-score is -0.802.

Q: With GCTAGTTGGTCAGGAAAAGGTCACACACCGGTCG as the sequence, how does the PBM binding z-score read?
A: The PBM binding z-score was 1.13.

Q: CCGACTGGGGCATAAGGTTACCACAAGCCAGCCC was tested. Which PBM binding z-score did it give?
A: Its PBM binding z-score is -0.315.

Q: ACTAGTTGGTCAGCAGAGGTCACACACAATTCGG was tested. Which PBM binding z-score did it give?
A: Its PBM binding z-score is 1.6.

Q: With TCTTGTAGATCAAAGGTTAAAAAAGCCGAAGCCT as the sequence, how does the PBM binding z-score read?
A: The PBM binding z-score was 0.0944.

Q: CCGACTGGTGCATAAGGTTACCATAAGCCAGCCC was tested. Which PBM binding z-score did it give?
A: The PBM binding z-score was -0.018.

Test system: RARa:RXR (NR concentration 270 nM, RXRa partner concentration 90 nM)
Assay: as above
Method in brief: as §1

Q: With TGTCAAAGTTCAAAGGTAATGTAAGTATCCACAC as the sequence, how does the PBM binding z-score read?
A: Its PBM binding z-score is 5.92.

Q: GCTTGTAGATCTAGGTTAAGAAAGACTAAGCTAA was tested. Which PBM binding z-score did it give?
A: Its PBM binding z-score is 0.0619.

Q: For TCTAGTTGGTCACGGAGGTCACATACGACGGGTA, which PBM binding z-score is on record?
A: The PBM binding z-score was 4.13.

Q: For TGAATGAGGTTAAAGATCAGCGAACGTGGCGTCG, which PBM binding z-score is on record?
A: Its PBM binding z-score is 2.82.

Q: For TCTTGTACATCAATAGAGGTTAAGAAAGTGCGCT, which PBM binding z-score is on record?
A: The PBM binding z-score was 1.98.

Q: With GGAACGCGGGCAAGTTGATAGCAGAGTTTGATGG as the sequence, how does the PBM binding z-score read?
A: The PBM binding z-score was -0.839.

Q: For AGTCAAAGTTCAGGACGAGGTAACGGAAAGCACG, which PBM binding z-score is on record?
A: Its PBM binding z-score is 2.62.

Q: How did the PBM binding z-score turn out when ACAGACAGGTGAGAGAAGGTAACTCAGCTGGACG was run?
A: The PBM binding z-score was 0.102.

Q: How did the PBM binding z-score turn out when TCATATAGGTAAATGCTAGGGGAAAGTCCGATCT was run?
A: The PBM binding z-score was 0.628.

Q: How did the PBM binding z-score turn out when CCTTACGGGTCACTCCAGGTTATTGCATCGGAGT was run?
A: Its PBM binding z-score is 4.02.

Q: How did the PBM binding z-score turn out when GCAGACAGGAGAAACGCAGGTAACTCAGGGTGGC was run?
A: The PBM binding z-score was -0.368.

Q: How did the PBM binding z-score turn out when CCGAGTACGTTATGGGGCATTCAGGCAACGGTGA was run?
A: Its PBM binding z-score is -0.541.

Q: For TCGAGTAGGCTAGTCGGGGCATTCAGCCAACATA, which PBM binding z-score is on record?
A: Its PBM binding z-score is -0.446.

Q: For CCAGACAGGTGAAAGGTAACTCAGTCTGGTACGC, which PBM binding z-score is on record?
A: The PBM binding z-score was 1.99.

Q: For CTCGAAAGGTCGGTTGAGGTGAGGATACGGATAA, which PBM binding z-score is on record?
A: Its PBM binding z-score is 2.64.

Q: With TTACCAAGGTGAAGGTAGTTGATCCCTCTGTAGA as the sequence, how does the PBM binding z-score read?
A: Its PBM binding z-score is 0.351.

Q: How did the PBM binding z-score turn out when CCGACCGGGGCATAAGGTTACCATAAGCCAGCCC was run?
A: Its PBM binding z-score is 1.79.

Q: CATACAGGGTCAGCTCGGCCAGAGTAGGGACGGC was tested. Which PBM binding z-score did it give?
A: Its PBM binding z-score is 2.97.

Q: How did the PBM binding z-score turn out when ACTTGTTGGTCAGCTGAGGTCACACACAATTCGG was run?
A: Its PBM binding z-score is 4.54.

Q: Which PBM binding z-score does the source give for CCTGCTAGGTAATGGTCAGCTAATCTACAGTATG here?
A: The PBM binding z-score was -0.39.

Q: With CGTCCAGGGTCATAGGAGGTCAGTGAAGACAGAT as the sequence, how does the PBM binding z-score read?
A: Its PBM binding z-score is 6.61.

Q: Which PBM binding z-score does the source give for CCTTACGGTTCACTCCAGGTTATAGCATCGGAGT here?
A: The PBM binding z-score was 2.25.

Q: AGTCAGAGTTCAGGACGAGGTAACGTAAAGCACG was tested. Which PBM binding z-score did it give?
A: The PBM binding z-score was 2.67.

Q: With TCAGACAGGCGAAGGTAACTCAGGTACGCAGTCG as the sequence, how does the PBM binding z-score read?
A: The PBM binding z-score was 0.0245.

Q: CGCCCAAGGTCAGAGAGGTCAGTGAATGCCGAGT was tested. Which PBM binding z-score did it give?
A: Its PBM binding z-score is 5.47.

Q: How did the PBM binding z-score turn out when GCATATAGGTAATACAAAGTGAAAGTCCGATTGT was run?
A: The PBM binding z-score was -0.178.

Q: With CGAACTAGATCATCCAGGACAGTGAATACATTGA as the sequence, how does the PBM binding z-score read?
A: The PBM binding z-score was 0.105.

Q: For CTACCAAGGTGAACAAGGTGGTTGATTACTATTC, which PBM binding z-score is on record?
A: The PBM binding z-score was 0.44.

Q: Which PBM binding z-score does the source give for ACATACGGGTCAACGAGGTTATAGCACGCGTATA here?
A: Its PBM binding z-score is 5.03.

Q: For CGTCCAAGGTCAAGGTCAGTAAAAGAGACTCGAA, which PBM binding z-score is on record?
A: Its PBM binding z-score is 5.

Q: How did the PBM binding z-score turn out when GCGACTGGGGCATCAGCAGGTAACCATAACTTAA was run?
A: The PBM binding z-score was 0.582.

Q: For ATATGTAGATTAGCTGGGGTCATTCAGACTAGGC, which PBM binding z-score is on record?
A: The PBM binding z-score was 5.47.

Q: How did the PBM binding z-score turn out when ACTAGTTGGTCAGCTGAGGTCCCACACAATTCGG was run?
A: The PBM binding z-score was 0.479.

Q: How did the PBM binding z-score turn out when AGAGTGAGGTTATACGTAGATCAGGGAAGAAAGT was run?
A: The PBM binding z-score was 1.65.

Q: For GCTAGCAGGCCATTTGGGGCACTCAATGACGGGC, which PBM binding z-score is on record?
A: The PBM binding z-score was -0.159.

Q: GCTAGTTGGTCAGGAAAAGGTCACACACCGGTCG was tested. Which PBM binding z-score did it give?
A: The PBM binding z-score was 5.97.

Q: How did the PBM binding z-score turn out when CCGACTGGGGCATAAGGTTACCACAAGCCAGCCC was run?
A: Its PBM binding z-score is 1.25.

Q: ACTAGTTGGTCAGCAGAGGTCACACACAATTCGG was tested. Which PBM binding z-score did it give?
A: Its PBM binding z-score is 5.96.

Q: Which PBM binding z-score does the source give for TCTTGTAGATCAAAGGTTAAAAAAGCCGAAGCCT here?
A: Its PBM binding z-score is 3.21.

Q: For CCGACTGGTGCATAAGGTTACCATAAGCCAGCCC, which PBM binding z-score is on record?
A: Its PBM binding z-score is 1.18.
